Laboratory results taken from PubChem BioAssay (NCATS).
Results filed as inconclusive are left out. The source made the active and inactive calls. The call rests on the fitted dose curve; in most records, active means well fitted inhibition curve with a large enough effect; inconclusive means small, poorly fitted or top-dose-only effect, or effect the other way; inactive means flat fitted curve, though single readings scatter.

Assay: Quantitative high throughput screen for delayed death inhibitors of the malarial parasite plastid, 48 hour incubation (AID 488752); further: nearly all actives have a fitted effect of over 65% in size
Details: Plasmodium falciparum growth; series mostly up to 28.7 µM; activity change, negative = inhibition: at the top concentration
Description: NIH Molecular Libraries Probe Production Network [MLPCN]
NIH Chemical Genomics Center [NCGC]
Assay Provider: David Fidock and Eric Ekland, Columbia University
The goal of this screen is to discover new antimalarial compounds that act by inhibiting the development of the apicoplast in the malarial parasite Plasmodium falciparum. The biochemical processes that make this organelle essential for erythrocytic stage parasites are not well understood. However, antibiotics, such as azithromycin and tetracycline, which target the apicoplast translational machinery, have a potent antimalarial effect.
We have developed a cell-based assay that measures parasite growth based on the expression of an integrated copy of a firefly luciferase reporter. To detect small molecules that cause this 'delayed death' phenotype, erythrocytes infected with the luciferase-expressing parasites were incubated with compounds for either one or two generations, corresponding to 48 and 96 hours, respectively. Compounds that inhibit parasite growth in the second generation, but not the first, should be enriched in antimalarials that target the apicoplast. Growth inhibition is detected by a decrease in luciferase activity
Four microliters of culture medium (RPMI 1640 with 0.5% w/v Albumax (GIBCO), 24 mM sodium bicarbonate and 10 ug/mL gentamycin) were dispensed by a Multi-drop Combi into white solid 1536-well plates (Grenier) and 23 nL compound was added by a pin tool. Four microliters of infected erythrocytes (2% hematocrit, 0.1% parasitemia final concentration) in culture medium were dispensed and the plates incubated for 48 hours at 37 C in 5% CO2. Two microliters of luciferase detection reagent was added and luminescence was detected by a ViewLux (PerkinElmer) reader
On the % scale 0 is the no-effect control and ±100 the full control effect; potency means the concentration at half of the fitted maximal effect.

Row | SMILES | activity change, negative = inhibition | Potency
1 | CCC1(C2=NCCN2)Cc2ccccc2O1 (centres undefined) | 14.2% (inactive) | 
2 | CCCC(C)(COC(N)=O)COC(=O)NC(C)C (centres undefined) | 8.77% (inactive) | 
3 | NCC1(CC(=O)O)CCCCC1 | -5.11% (inactive) | 
4 | CN1C[C@H](CNC(=O)OCc2ccccc2)C[C@@H]2c3cccc4c3c(cn4C)C[C@H]21 |  | 7.38 µM (active)
5 | Cc1cccc(C)c1NC1=NCCCS1 | 2.45% (inactive) | 
6 | O=C1NCN(c2ccccc2)C12CCN(CC1COc3ccccc3O1)CC2 (centres undefined) | 8.37% (inactive) | 
7 | Nc1ccncc1 | 1.21% (inactive) | 
8 | O=c1[nH]cc(F)c(=O)[nH]1 |  | 10.4 µM (active)
9 | CCn1cc(C(=O)O)c(=O)c2ccc(C)nc21 | -4.84% (inactive) | 
10 | CN(C)C(=O)C(CCN1CCC(O)(c2ccc(Cl)cc2)CC1)(c1ccccc1)c1ccccc1 |  | 8.28 µM (active)
11 | NCC(O)c1ccc(O)cc1 (centres undefined) | 6.1% (inactive) | 
12 | C[C@@H]1O[C@@H](O[C@H]2C[C@@H](O)[C@]3(CO)[C@H]4[C@H](O)C[C@]5(C)[C@@H](C6=CC(=O)OC6)CC[C@]5(O)[C@@H]4CC[C@]3(O)C2)[C@H](O)[C@H](O)[C@H]1O | 13.7% (inactive) | 
13 | Cc1ncc(CNC(=O)N(CCCl)N=O)c(N)n1 | 1.04% (inactive) | 
14 | Cc1ccc(S(=O)(=O)N[C@@H](CCCCN)C(=O)CCl)cc1 | -21.9% (inactive) | 
15 | CNCC(O)c1ccc(O)cc1 (centres undefined) | -0.613% (inactive) | 
16 | OCCN1CCN(CCCN2c3ccccc3Sc3ccc(C(F)(F)F)cc32)CC1 |  | 9.28 µM (active)
17 | CCCN1CCC[C@@H]2Cc3nc(N)ncc3C[C@H]21 | 1.99% (inactive) | 
18 | c1ccc(C2CC2)c(OCC2=NCCN2)c1 | 0.828% (inactive) | 
19 | N#CC(C#N)=Cc1ccc(O)c(O)c1 | -21.7% (inactive) | 
20 | CC(CCc1ccccc1)NC(C)C(O)c1ccc(O)cc1 (centres undefined) | 6.38% (inactive) | 
21 | C=C(C)[C@H]1Cc2c(ccc3c2O[C@@H]2COc4cc(OC)c(OC)cc4[C@@H]2C3=O)O1 | -36.2% (inactive) | 
22 | COc1ccccc1N1CCNCC1 | -16.8% (inactive) | 
23 | COc1ccc(Cc2nccc3cc(OC)c(OC)cc23)cc1OC | -12.8% (inactive) | 
24 | c1ccc2c(c1)OCC(C1=NCCN1)O2 (centres undefined) | -21.2% (inactive) | 
25 | CC(=O)[C@H]1CC[C@H]2[C@@H]3CC[C@H]4C[C@H](O)CC[C@]4(C)[C@H]3C(=O)C[C@]12C | -10.9% (inactive) | 
26 | Clc1cccc(N2CCNCC2)c1 | -4.7% (inactive) | 
27 | O=c1[nH]c2ccccc2n1CCCN1CCC(n2c(=O)[nH]c3cc(Cl)ccc32)CC1 |  | 10.4 µM (active)
28 | NN=C(N)N |  | inactive
29 | NCC(CC(=O)O)c1ccc(Cl)cc1 (centres undefined) | 11.7% (inactive) | 
